# The supplement of paper PMC6555819
# Tests used:
# Experiment in all cases: PBM binding z-score (relative to random genomic background probes); higher = stronger binding; sequences stand for … in GC…GCGATTGACAGCGTAGAATGAAGG
# [1] = tested on: FXR:RXRa (NR concentration 270 nM, RXRa partner concentration 90 nM)
# Summary of the method: (§1)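 Random background probes are the reference for binding z-scores. These scores derive from regression-normalized fluorescence on custom Agilent 4×180K protein-binding microarrays incubated 1 h with ligand-free nuclear receptor dimers. Binding was detected with antibodies against each partner (one per run).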
# [2] = tested on: LXRa:RXRa (NR concentration 270 nM, RXRa partner concentration 90 nM)
# Summary of the method: as §1
# [3] = tested on: LXRa homodimer (NR concentration 270 nM)
# Summary of the method: as §1
# [4] = tested on: LXRb:RXRa (NR concentration 270 nM, RXRa partner concentration 90 nM)
# Summary of the method: as §1
# [5] = tested on: LXRb homodimer (NR concentration 270 nM)
# Summary of the method: as §1
# [6] = tested on: PPARa:RXRa (NR concentration 270 nM, RXRa partner concentration 90 nM)
# Summary of the method: as §1
# [7] = tested on: PPARg:RXRa (NR concentration 180 nM, RXRa partner concentration 90 nM)
# Summary of the method: as §1
# [8] = tested on: PPARg:RXRa 270nM:90nM, anti-RXR (NR concentration 270 nM, RXRa partner concentration 90 nM)
# Summary of the method: as §1
# [9] = tested on: PPARg:RXRa 30nM:10nM, anti-RXR (NR concentration 30 nM, RXRa partner concentration 10 nM)
# Summary of the method: as §1
# [10] = tested on: PPARg:RXRa 90nM:30nM, anti-RXR (NR concentration 90 nM, RXRa partner concentration 30 nM)
# Summary of the method: as §1
# [11] = tested on: PPARg:RXRa DBDmut IVT, anti-RXR (DBD mutation: RXRa K156A/R161A, NR concentration 270 nM, RXRa partner concentration 90 nM)
# Summary of the method: as §1
# [12] = tested on: PPARg:RXRa IVT, anti-PPARg (NR concentration 270 nM, RXRa partner concentration 90 nM)
# Summary of the method: as §1
# [13] = tested on: PPARg DBDmut:RXRa IVT, anti-PPARg (DBD mutation: PPARg1 K132A/R137A, NR concentration 270 nM, RXRa partner concentration 90 nM)
# Summary of the method: as §1
# [14] = tested on: PPARg DBDmut IVT, anti-PPARg (DBD mutation: PPARg1 K132A/R137A, NR concentration 270 nM)
# Summary of the method: as §1
# [15] = tested on: PPARg homodimer (NR concentration 180 nM)
# Summary of the method: as §1
# [16] = tested on: PXR:RXRa (NR concentration 270 nM, RXRa partner concentration 90 nM)
# Summary of the method: as §1
# [17] = tested on: PXR homodimer (NR concentration 270 nM)
# Summary of the method: as §1
# [18] = tested on: RARa:RXR (NR concentration 270 nM, RXRa partner concentration 90 nM)
# Summary of the method: as §1
# [19] = tested on: RARa homodimer (NR concentration 270 nM)
# Summary of the method: as §1
# [20] = tested on: RARb:RXRa (NR concentration 270 nM, RXRa partner concentration 90 nM)
# Summary of the method: as §1
Sequence,PBM binding z-score [1],PBM binding z-score [2],PBM binding z-score [3],PBM binding z-score [4],PBM binding z-score [5],PBM binding z-score [6],PBM binding z-score [7],PBM binding z-score [8],PBM binding z-score [9],PBM binding z-score [10],PBM binding z-score [11],PBM binding z-score [12],PBM binding z-score [13],PBM binding z-score [14],PBM binding z-score [15],PBM binding z-score [16],PBM binding z-score [17],PBM binding z-score [18],PBM binding z-score [19],PBM binding z-score [20]
CGCGAAAGGTCGTGCTCAGGTGAGTATACCAAAC,5.65,3.9,0.199,3.55,-0.0921,4.89,3.65,4.46,0.769,2.86,0.794,1.92,0.376,-0.142,2.14,3.61,0.0719,4.63,0.019,4.18
CCGACTGAGGCAAGGTTACCATAACGCACAGCCA,0.169,0.738,-0.295,0.593,-0.805,0.985,0.898,0.236,-0.466,0.134,-0.0464,-0.0439,-0.139,-0.814,0.4,0.18,-0.0704,0.645,0.194,0.904
CCTATTAGTTGACCATAAGGGCCACCGAAGCTCG,0.118,0.041,0.365,0.0156,0.659,0.169,0.368,0.219,0.231,0.304,0.171,0.5,0.477,0.579,1.36,-0.0446,0.497,0.206,1.88,1.02
TAGTCTAGGTCATGGGCCAGTATACCACGCGAAC,4.42,3.68,1.27,2.58,1.74,4.88,7.25,6.37,3.68,6,5.8,6.96,3.12,2.31,2.49,1.57,0.209,2.78,0.751,3.95
CCTGCAAGGTCAATGGTCAGCTAAAGCAGCTCGC,6.55,4.95,0.264,3.63,0.38,5.21,4.22,4.88,1.21,3.68,2.93,2.76,-0.252,-1.15,2.72,3.78,0.469,4.56,0.759,5.01
CAGCCTAGCTCAGGGCCAGTATAGGAGGAACGTT,-1.13,-1.14,-0.395,-1.15,-1.28,-1.21,-0.195,-1.24,-1.24,-1.17,-0.913,-0.949,-2.22,-2.03,-1.23,-0.988,-0.337,-1.33,-0.424,-0.591
TCTTGTAGATCTACAGGAGGTTAAGAAAGATCGA,-0.0507,1.18,0.0906,1.05,-0.353,1.13,0.0555,1.06,2.09,1.48,0.98,0.28,0.42,1.12,-0.349,0.739,-0.569,0.866,-0.41,0.172
